About 79,000 compounds went through this panel and 15% of them were active in at least one assay; those are over-represented in the sample as a whole. A number with no mark means an inactive call. Activity calls are given as the source filed them. No stated cut-off is given here; in the data, active means growth inhibition above about 70%; inactive means the rest. Where a SMILES comes first, the peptide text is derived from it. The star is where a group is joined. Boc = CC(C)(C)OC(=O)*; OBn = c1ccc(CO*)cc1; Bn = c1ccc(C*)cc1
Tests used:
[1] = NCI Yeast Anticancer Drug Screen. Data for the rad50 strain (AID 155);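 further: 0% = growth of vehicle-only cultures of the same strain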; details: S. cerevisiae rad50 strain growth inhibition, active compounds read high
How it was run: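 DNA repair mutant yeast, compound exposure, growth read-out; inhibition is taken relative to vehicle.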

[2] = NCI Yeast Anticancer Drug Screen. Data for the mec2-1 strain (AID 157); details: S. cerevisiae mec2-1 strain, active compounds read high
How it was run: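 Yeast mec2-1 mutant treated with compound. Readout: growth inhibition vs vehicle controls.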

[3] = NCI Yeast Anticancer Drug Screen. Data for the sgs1 mgt1 strain (AID 161);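 further: 0% = growth of cultures given vehicle only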; details: S. cerevisiae sgs1 mgt1 strain, active compounds read high
How it was run: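 Genetically altered yeast, compound exposure, growth inhibition relative to vehicle.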

[4] = NCI Yeast Anticancer Drug Screen. Data for the cln2 rad14 strain (AID 165);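 further: 0% = growth equal to vehicle treated cultures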; details: S. cerevisiae cln2 rad14 strain, active compounds read high
How it was run: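 cln2 rad14 yeast strain; compound exposure; growth inhibition read vs vehicle controls.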

[5] = NCI Yeast Anticancer Drug Screen. Data for the bub3 strain (AID 167); details: S. cerevisiae bub3 mutant strain, active compounds read high
How it was run: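 In this screen, a yeast mutant lacking normal mitotic checkpoint function is challenged with compound. Relative growth versus vehicle gives the inhibition value.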

[6] = NCI Yeast Anticancer Drug Screen. Data for the mlh1 rad18 strain (AID 175); details: S. cerevisiae mlh1 rad18 strain growth inhibition, active compounds read high
How it was run: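 Yeast w/ defined DNA-repair lesions; compound exposure; growth vs vehicle controls → % inhibition.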

[7] = at 5.0 µM (retest, dose inferred, filed as 0.5)
[8] = at 50.0 µM (retest, dose inferred, filed as 5.0)

Compound	growth inhibition [1, 7]	growth inhibition [1, 8]	growth inhibition ([1]; at 50.0 µM)	growth inhibition [2, 7] [%]	growth inhibition [2, 8]	growth inhibition ([2]; at 50.0 µM)	growth inhibition [3, 7]	growth inhibition [3, 8]	growth inhibition ([3]; at 50.0 µM)	growth inhibition [4, 7]	growth inhibition [4, 8]	growth inhibition ([4]; at 50.0 µM)	growth inhibition [5, 7]	growth inhibition [5, 8]	growth inhibition ([5]; at 50.0 µM)	growth inhibition [6, 7]	growth inhibition [6, 8]	growth inhibition ([6]; at 50.0 µM)
O=C1NOCC1N=Cc1cc(Cl)ccc1O (stereo not given)	9%	65%	75.8% (active)	3	30%	16.9%	-7%	35%	26.9%	0%	38%	23.4%	6%	61%	58.9%	9%	78% (active)	84% (active)
CCC[CH2][Sn]([CH2]CCC)([O]C(=O)c1c(F)cccc1F)[O]C(=O)c1c(F)cccc1F	80% (active)	80% (active)	88.8% (active)	66	66%	89.7% (active)	80% (active)	80% (active)	87.3% (active)	70% (active)	70% (active)	86.9% (active)	72% (active)	72% (active)	83.6% (active)	73% (active)	73% (active)	84% (active)
Cc1ccc2c(c1)CC1(C2)Cc2ccc(C)cc2C1=O (stereo not given)	6%	73% (active)	25.4%	-20	85% (active)	17.6%	-28%	75% (active)	54.3%	29%	39%	21.4%	-5%	88% (active)	64.8%	5%	65%	44.1%
CC(=O)OCC1(O)OCC(OC(C)=O)C(OC(C)=O)C1OC(C)=O (stereo not given)	18%	-21%	12.2%	-15	-20%	-2.6%	-4%	9%	12.6%	27%	-36%	-2.65%	6%	-25%	7.9%	-4%	-14%	12.9%
CCOC1Oc2ccccc2-c2nc(SC)ncc21 (stereo not given)	23%	20%	75.4% (active)	14	20%	19.9%	18%	21%	36.6%	26%	18%	15.9%	28%	55%	47.6%	17%	19%	43.9%
COc1c2occc2c(OC)c2c(C)c(C(=O)OCCN3CCOCC3)oc12	-1%	31%	64%	-3	5%	50.3%	-4%	43%	28.1%	-4%	2%	19.4%	1%	56%	58.1%	-5%	54%	66.2%
CCCCCCCN=C(N)c1ccc(C(=O)OCc2ccccc2)cc1	1%	86% (active)	99.5% (active)	-12	76% (active)	99.8% (active)	5%	95% (active)	99.8% (active)	-2%	80% (active)	99.4% (active)	0%	77% (active)	99.4% (active)	6%	94% (active)	99.7% (active)
O=C(NNc1ccc(F)cc1)C12CC3CC(CC(C3)C1)C2	9%	90% (active)	98.4% (active)	3	68%	17.8%	4%	98% (active)	53.2%	4%	57%	27.1%	-3%	97% (active)	98.3% (active)	2%	98% (active)	27.1%
CN(CC(=O)O)c1ncc2c(n1)-c1ccccc1OC2	17%	13%	48.6%	8	12%	57.1%	6%	17%	-21%	14%	18%	-23.5%	12%	15%	-28.1%	14%	10%	-55.2%
CC(C)CC(NC(=O)C(Cc1ccccc1)NC(=O)C(COCc1ccccc1)NC(=O)OC(C)(C)C)C(=O)OCc1ccccc1 (stereo not drawn) (Boc-Ser(Bn)-Phe-Leu-OBn; configuration not given here)	16%	13%	16.8%	22	15%	2.6%	-15%	-29%	17.2%	-3%	7%	16.2%	-4%	-7%	25.4%	26%	15%	24.3%
